# Measured values reported in the supplement of paper PMC3545927.
# The other results are listed elsewhere or left out. No count for the full screen is at hand.
# Biological target: furin, P09958
# Assay: furin cleavage Z-score vs untreated control; higher = more cleavage, active = 3.5 or more, inactive = 1 or less, 8 variable residues between constant flanks
# Procedure, shortened: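 The cleavage Z-score is the log read count relative to furin-free reactions, lowess-adjusted and scaled by median absolute deviation. Counts came from sequencing DNA released from bead-bound 8-mer peptide–cDNA fusions after digestion with purified furin for 7.5, 15 or 30 min.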
# 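Note: purified furin at 1:10 enzyme:substrate in 50 mM HEPES pH 7.5.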
# Sequence of furin, P09958 (P09958 whole entry): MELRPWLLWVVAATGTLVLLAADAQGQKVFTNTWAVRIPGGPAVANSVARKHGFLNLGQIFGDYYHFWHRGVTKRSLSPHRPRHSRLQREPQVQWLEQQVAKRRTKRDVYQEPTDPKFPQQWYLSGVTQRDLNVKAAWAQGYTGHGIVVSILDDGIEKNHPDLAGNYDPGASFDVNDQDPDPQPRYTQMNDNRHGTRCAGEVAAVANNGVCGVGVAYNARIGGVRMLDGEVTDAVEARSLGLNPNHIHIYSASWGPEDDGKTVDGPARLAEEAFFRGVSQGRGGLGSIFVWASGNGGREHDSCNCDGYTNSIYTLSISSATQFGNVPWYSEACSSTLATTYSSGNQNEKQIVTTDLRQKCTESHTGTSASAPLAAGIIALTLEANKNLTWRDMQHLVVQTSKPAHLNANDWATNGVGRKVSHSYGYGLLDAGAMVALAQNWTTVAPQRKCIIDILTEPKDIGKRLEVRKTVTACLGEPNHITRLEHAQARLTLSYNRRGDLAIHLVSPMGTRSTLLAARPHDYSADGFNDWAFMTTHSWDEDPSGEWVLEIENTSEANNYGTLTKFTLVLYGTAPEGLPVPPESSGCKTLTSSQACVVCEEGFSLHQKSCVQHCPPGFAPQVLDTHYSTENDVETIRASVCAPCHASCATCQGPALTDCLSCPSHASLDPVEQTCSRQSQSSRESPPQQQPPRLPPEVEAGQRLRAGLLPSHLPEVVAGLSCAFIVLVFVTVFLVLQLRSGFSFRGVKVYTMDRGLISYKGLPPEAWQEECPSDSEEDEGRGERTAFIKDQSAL
Sequence,furin cleavage Z-score (7.5 min),furin cleavage Z-score (15 min),furin cleavage Z-score (30 min)
CATDATSILGAGNASASA [HC821],0.234 (inactive),-0.686 (inactive),-0.354 (inactive)
CARHKKSKFTAGNASASA [FS-3253],-0.584 (inactive),-0.415 (inactive),-1.12 (inactive)
CASMPPLEGEAGNASASA [HC1354],0.264 (inactive),-0.391 (inactive),-0.745 (inactive)
CAGAAKAAAGAGNASASA [NG6],-1.87 (inactive),-1.89 (inactive),-1.77 (inactive)
CAVVCCYMSYAGNASASA [HC117],-0.228 (inactive),0.612 (inactive),-0.215 (inactive)
CAMTGYTGDFAGNASASA [HC881],0.318 (inactive),1.08,-0.18 (inactive)
CARLARGEDEAGNASASA [FS-2983],-0.38 (inactive),-0.666 (inactive),-0.468 (inactive)
CARLRRGGDPAGNASASA [FS-2574],-0.102 (inactive),1.44,0.372 (inactive)
CARPARFLRHAGNASASA [FS-1401],7.22 (active),9.82 (active),7.94 (active)
CARDRSELSPAGNASASA [HC489],-0.384 (inactive),0.819 (inactive),-0.778 (inactive)
CARLRRSLKPAGNASASA [FS-1745],6.9 (active),7.63 (active),9.8 (active)
CARLRRGQCPAGNASASA [FS-1744],-0.204 (inactive),1.25,-0.396 (inactive)
CAVTKRDVLDAGNASASA [FS-3144],-0.767 (inactive),-0.792 (inactive),0.507 (inactive)
CARLARNVKEAGNASASA [FS-2984],4.24 (active),6.29 (active),5.68 (active)
CARPARFLDSAGNASASA [FS-2051],0.467 (inactive),1.13,1.17
CAVTKRSLSPAGNASASA [FS-2115],1.18,3.3,4.48 (active)
CAEEVALSTTAGNASASA [HC842],0.962 (inactive),-0.0897 (inactive),1.67
CAEGTTPCSGAGNASASA [HC1976],-0.304 (inactive),0.383 (inactive),-0.263 (inactive)
CASTECSAHLAGNASASA [HC2512],-0.161 (inactive),-0.192 (inactive),2.81
CAEVVHSTWVAGNASASA [HC129],-0.835 (inactive),0.0271 (inactive),-0.684 (inactive)
CAHKFNSSGCAGNASASA [HC383],0.00727 (inactive),-1.4 (inactive),-0.526 (inactive)
CARLRRSLSPAGNASASA [FS-2352],10.8 (active),9.04 (active),8.19 (active)
CARLRRSNYFAGNASASA [FS-2717],0.785 (inactive),3.14,4.28 (active)
CARLRRSGRCAGNASASA [FS-3161],3.21,-0.166 (inactive),3.48
CARLRRVKTAAGNASASA [FS-1746],-0.934 (inactive),-0.994 (inactive),-0.54 (inactive)
CARLRRSKRCAGNASASA [FS-1607],2.93,1.58,3.77 (active)
CARLRRSLPPAGNASASA [FS-2280],7.15 (active),6.52 (active),7.39 (active)
CARLRRQKKGAGNASASA [FS-916],-0.934 (inactive),-1.47 (inactive),-0.511 (inactive)
